Hit rate of the full screen: of about 69,000 compounds, about 950 (1.4%) showed an effect of 50% or more. Many of the other results were omitted from the sample, so strong results are more common in it than they were.

The experiment deals with Mycobacterium tuberculosis. The experiment is described as follows: Cornell M. t heat shock assay. Note: in the data most compounds retested in dose-response had high values. The experiment is classed as functional, organism-based. Further details: dose or concentration left out as unconfirmed.
Consider `COC(=O)CSc1nnc(CCNC(=O)OC(C)(C)C)o1`, for which the “Percent Effect” value is listed as 12.63%.
The result for `CS(=O)(=O)N1C[C@@H]2CC[C@H](C1)N(Cc1ccsc1)C2` reads 18.67%; that for `COCCNc1nc2c(c(NCc3ccncc3)n1)CCNCC2`, -8.417%; that for `c1ccc(-c2nc3c(c(NCCn4cccc4)n2)CCNCC3)nc1`, -4.2%.
The result for `CNC(=O)CN1CCOCC2(CCCN(Cc3ccc(F)cc3)C2)C1.O=C(O)C(F)(F)F.O=C(O)C(F)(F)F` (stereo unspecified) reads -6.144%; that for `CN(C)CCOCc1nnc2n1CCN(CC1CC1)CC2.O=C(O)C(F)(F)F.O=C(O)C(F)(F)F`, -19.96%.
The result for `O=C(O)C(F)(F)F.O=C(c1cc(C2CC2)on1)N1C[C@@H]2COC[C@]2(COc2cccnc2)C1` reads 24.08%; that for `CN(C)C(=O)[C@@H]1C[C@@H]2CCN(C3CCOCC3)C[C@H]2O1.O=C(O)C(F)(F)F`, -21.42%.
As to `O=C(N[C@@H]1CN(Cc2ccoc2)[C@@H]2CCCO[C@@H]21)C1CC1.O=C(O)C(F)(F)F`, the “Percent Effect” value is on record as -3.228%.
The result for `O=C(O)C(F)(F)F.O=C(O)C(F)(F)F.O=C(O)C(F)(F)F.c1ccc(NCc2cn3c(n2)CN(Cc2cccnc2)CC3)nc1` reads 2.185%; that for `NC(=O)N1CC[C@H]2CO[C@H](CNC(=O)c3ccnnc3)[C@H]2C1`, -0.7451%.
For the molecule `Cl.O=C(NC1CCCC1)c1ccnc(C2CCNCC2)c1`, the “Percent Effect” value is given as -6.855%.
The result for `c1ccc(-c2nc(CNCC3CCCN3c3cccnn3)co2)cc1` (stereo unspecified) reads 102.8%.
Turning to `CN(C)c1nc(N)nc(CN2CCCC2c2cccs2)n1` (stereo unspecified), the “Percent Effect” value amounted to 97.97%.
On to `Cc1ccc(CN2C[C@@H]3COC[C@H](NS(C)(=O)=O)[C@@H]3C2)s1.O=C(O)C(F)(F)F`, for which the “Percent Effect” value is -17.68%.
The result for `CC[C@]12CN3C[C@](C)(CN(C1)C3c1[nH]c(=O)[nH]c(=O)c1C)C2=O` (stereo partly specified) reads 68.87%; that for `CCn1ccnc1CN1CCCC1c1noc(C2CC2)n1` (stereo unspecified), -4.423%.
As for `CNC(=O)[C@H]1C[C@@H]2CCN(Cc3ccncc3)C[C@H]2O1.O=C(O)C(F)(F)F.O=C(O)C(F)(F)F`, the “Percent Effect” value is reported as -3.411%.
On to `Cc1nc(CN2CCOCC3(CCN(c4ccccn4)C3)C2)cs1.O=C(O)C(F)(F)F.O=C(O)C(F)(F)F` (stereo unspecified), for which the “Percent Effect” value is -41.64%.
On to `Cl.O=C(N[C@@H]1CN[C@H]2CCCO[C@H]21)c1cnccn1`, for which the “Percent Effect” value is on record as -42.37%.
Regarding `Cl.NCCC(=O)Nc1ccc(-c2ccccc2)cc1`, the “Percent Effect” value was 3.2%.
For `CCC(C)Oc1ccc(CNCCc2c[nH]cn2)cc1Cl` (stereo unspecified), the “Percent Effect” value worked out at 101.9%.
Regarding `COc1ccccc1N1CCC(NCc2c(C)noc2C)C1` (stereo unspecified), the “Percent Effect” value turned out to be -23.49%.
As to `CN1CCOC(CNCc2csc(C3CCCC3)n2)C1` (stereo unspecified), the “Percent Effect” value stood at 51.17%.
The result for `CC(=O)N1CCC2(CC1)COCCN2Cc1ccc(F)cc1.O=C(O)C(F)(F)F` reads -4.953%.
Take `CCc1cc(NCCc2cnccn2)n2nc(C)c(C)c2n1`: the “Percent Effect” value came out at 78.14%.
In the case of `Cn1ccnc1CN1CCc2onc(COCC3CC3)c2C1.O=C(O)C(F)(F)F`, the “Percent Effect” value is recorded as 34.07%.
Consider `O=C(O)C(F)(F)F.O=C(O)C(F)(F)F.c1csc(CN2CCC3(CC2)CCN(CC2CC2)CC3)n1`, for which the “Percent Effect” value is listed as -18.7%.
For `Cc1cnn(C2CN(Cc3noc(C)n3)C2)c1`, the “Percent Effect” value worked out at 1.101%.
The result for `Cc1cnn(CC(C)NCc2csc(-c3ccco3)n2)c1` (stereo unspecified) reads 29.87%.
The result for `CC(=O)CN1CC2(CCNCC2)COc2ccccc2S1(=O)=O.O=C(O)C(F)(F)F` reads -27.15%; that for `O=C(O)C1(Oc2ccc(Cl)cc2)CCN(C2CCOCC2)CC1`, 51.75%; that for `Cc1cc(C)n(CC2CCCN2CCCS(C)(=O)=O)n1` (stereo unspecified), 7.273%.
For the molecule `COc1ccc(Cl)cc1C(C(=O)O)N(C)Cc1ccon1` (stereo unspecified), the “Percent Effect” value is -13.11%.
`O=C(O)C(F)(F)F.c1ccc(N2CCOC3(CCCN(c4ncccn4)C3)C2)nc1` (stereo unspecified): the “Percent Effect” value came to 36.25%.
The result for `COc1ccc(CN(C)[C@@H]2COC[C@H]2c2ccc(F)cc2)cc1.O=C(O)CC(O)(CC(=O)O)C(=O)O` reads -8.721%.
Take `Cc1ccc(C(=O)N2CCc3c(CN4CCCC4)nn(C)c3C2)cc1C.O=C(O)C(F)(F)F`: the “Percent Effect” value was -28.38%.
Take `CCn1cc2c(n1)C(COC)CN(C(=O)c1ccccn1)C2` (stereo unspecified): the “Percent Effect” value is recorded as -31.72%.
The result for `Cc1ccsc1CN1C[C@@H]2COC[C@]2(COCC(=O)N(C)C)C1.O=C(O)C(F)(F)F` reads -23.94%; that for `Cc1cc(N(C)C)nc(C2CCCNC2)n1.Cl` (stereo unspecified), -4.07%.
For `O=C(NC1CCC1)[C@@H]1C[C@@H]2CCN(Cc3cccs3)C[C@@H]2O1.O=C(O)C(F)(F)F`, the “Percent Effect” value is recorded as 3.012%.
For `Cc1ccc(C)c(CSc2nnc(C(N)Cc3ccccc3)o2)c1.Cl` (stereo unspecified), the “Percent Effect” value is reported as -13.89%.
`CCOCC1CN(C(=O)c2cc(C)oc2C)Cc2c1cnn2C.O=C(O)C(F)(F)F` (stereo unspecified): the “Percent Effect” value was 38.21%.
The result for `CCN1CCN(CCCNC(=O)c2cc3ccc(C)cc3nc2C)CC1` reads -11.33%; that for `Cc1ccc(N2CCC3(CCN(C(=O)c4ccsc4)C3)CC2)nn1.O=C(O)C(F)(F)F`, -20.48%.
Take `Cc1nc(CN2CCOCC3(CCN(c4ncccn4)CC3)C2)cs1.O=C(O)C(F)(F)F`: the “Percent Effect” value was -11.45%.
As to `O=c1[nH]c2ccccc2cc1CN(Cc1ccccn1)CC1CCCO1` (stereo unspecified), the “Percent Effect” value worked out at 51.43%.
As to `COCc1nc(-c2ccnc(N3CCNCC3)n2)no1.Cl.Cl`, the “Percent Effect” value was found to be 24.05%.
`COc1ccc(CN(C(=O)C2CCCS2)c2ccncc2)cc1` (stereo unspecified): the “Percent Effect” value was determined as 99.59%.
Consider `CN(C)CCN1C(=O)CCC12CCN(Cc1cccs1)CC2.O=C(O)C(F)(F)F.O=C(O)C(F)(F)F`, for which the “Percent Effect” value was -4.329%.
Consider `Cc1noc(C)c1C(=O)N1C[C@@H]2COC[C@]2(COc2ccccn2)C1.O=C(O)C(F)(F)F`, for which the “Percent Effect” value came to -29.95%.
The result for `CC(C)N(C)C[C@H]1C[C@@H]2CN(Cc3ccco3)C[C@@H]2O1.O=C(O)C(F)(F)F.O=C(O)C(F)(F)F` reads -4.4%; that for `CC(C)(C)c1cc(CN2C[C@H]3CC[C@@H]2CN(Cc2ccccn2)C3)n[nH]1`, 99.23%; that for `CC(C)N(C)Cc1cnc2n1CCN(C(=O)NC1CCCC1)C2.O=C(O)C(F)(F)F`, 7.687%.
Turning to `COCCNc1nc(-n2nc(C)cc2C)nc2sc3c(c12)CCCC3`, the “Percent Effect” value is listed as 40.33%.
Consider `Cc1nc2ccccc2nc1CN1CCCCC1Cn1cccn1` (stereo unspecified), for which the “Percent Effect” value is recorded as 5.148%.
Turning to `O=C(O)C(F)(F)F.O=C1N(CC2CC2)CCC12CCCN(c1ncc(F)cn1)C2` (stereo unspecified), the “Percent Effect” value is 23.17%.
With `Cc1nc(-c2cc(Cl)c3c(c2)CC(CN)O3)c[nH]1` (stereo unspecified), the “Percent Effect” value amounted to 42.51%.
As for `Cc1ccc(CNCCC(O)(c2nccn2C)C(F)(F)F)o1` (stereo unspecified), the “Percent Effect” value is -16.27%.
For the molecule `Br.Cc1cc(C)c(N(CC(O)CNCc2ccccc2)S(C)(=O)=O)c(C)c1` (stereo unspecified), the “Percent Effect” value is given as 3.921%.
As to `CC(C)Cn1ccnc1CNC(=O)NC(C)c1nccs1` (stereo unspecified), the “Percent Effect” value was 55.14%.

These data come from ChEMBL document CHEMBL3988442, “University of Dundee, Small-Polar-MMV Screening Library” (2021).
